Paper PMC7862700, “An all-to-all approach to the identification of sequence-specific readers for epigenetic DNA modifications on cytosine”

What was measured:
Assay in all cases: DAPPL (digital affinity profiling via proximity ligation, sequencing); 10 mM Tris-HCl pH 7.5, 50 mM NaCl, 1 mM DTT, 4% glycerol, room temperature, 30 min; GST-TFs on glutathione beads, 16-mer random dsDNA library, 0.1% formaldehyde crosslink after washing; high values mean tight binding
FEV = target: T1, FEV (Homo sapiens, UniProt Q99581 1-238); settings: protein: recombinant; tags: N-terminal GST; dsDNA, one strand shown
T1 sequence: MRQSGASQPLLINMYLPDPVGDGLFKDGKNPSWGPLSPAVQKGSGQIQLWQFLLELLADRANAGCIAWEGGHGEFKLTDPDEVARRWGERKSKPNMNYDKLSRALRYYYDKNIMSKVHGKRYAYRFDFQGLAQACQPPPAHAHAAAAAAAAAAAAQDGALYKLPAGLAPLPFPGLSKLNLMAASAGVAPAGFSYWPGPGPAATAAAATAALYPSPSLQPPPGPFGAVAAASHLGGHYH
Outline: (§1)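 Pools of DNA-barcoded human transcription factors, expressed in yeast as GST fusions on glutathione beads and combined with a tag-only sample, were incubated with 200 nmole of a 16-mer random double-stranded DNA library. Incubation took 30 min at room temperature in Tris/NaCl/DTT/glycerol buffer and was followed by washing, 0.1% formaldehyde crosslinking, proximity ligation (BsaI/T4 ligase, 1 h, 37 °C), PCR amplification and sequencing on an Illumina NextSeq500. Binding signal is the ratio of a hexamer's read frequency for a factor to its frequency for the tag-only sample.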

ETV5 = ETV5 (Homo sapiens, UniProt P41161 1-510); settings: protein: recombinant; tags: N-terminal GST; dsDNA, one strand shown
Outline: as §1

HSF1 = HSF1 (Homo sapiens, UniProt Q00613 1-529); settings: protein: recombinant; tags: N-terminal GST; chain copies: 3; dsDNA, one strand shown
Outline: as §1

SPIC = target: T2, SPIC (Homo sapiens, UniProt Q8N5J4 1-248); settings: protein: recombinant; tags: N-terminal GST; dsDNA, one strand shown
T2 sequence: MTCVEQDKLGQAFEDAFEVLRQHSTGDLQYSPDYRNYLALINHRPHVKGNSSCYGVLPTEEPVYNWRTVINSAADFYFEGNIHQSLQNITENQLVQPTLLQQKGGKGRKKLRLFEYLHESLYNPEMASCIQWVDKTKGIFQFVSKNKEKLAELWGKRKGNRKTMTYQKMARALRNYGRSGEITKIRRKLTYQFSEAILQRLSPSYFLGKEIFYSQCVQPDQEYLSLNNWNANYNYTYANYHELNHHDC
Outline: as §1

ELF4 = ELF4 (Homo sapiens, UniProt Q99607 1-663); settings: protein: recombinant; tags: N-terminal GST; dsDNA, one strand shown
Outline: as §1

ELK4 = target: T3, ELK4 (Homo sapiens, UniProt P28324-2 1-405); settings: protein: recombinant; tags: N-terminal GST; dsDNA, one strand shown
T3 sequence: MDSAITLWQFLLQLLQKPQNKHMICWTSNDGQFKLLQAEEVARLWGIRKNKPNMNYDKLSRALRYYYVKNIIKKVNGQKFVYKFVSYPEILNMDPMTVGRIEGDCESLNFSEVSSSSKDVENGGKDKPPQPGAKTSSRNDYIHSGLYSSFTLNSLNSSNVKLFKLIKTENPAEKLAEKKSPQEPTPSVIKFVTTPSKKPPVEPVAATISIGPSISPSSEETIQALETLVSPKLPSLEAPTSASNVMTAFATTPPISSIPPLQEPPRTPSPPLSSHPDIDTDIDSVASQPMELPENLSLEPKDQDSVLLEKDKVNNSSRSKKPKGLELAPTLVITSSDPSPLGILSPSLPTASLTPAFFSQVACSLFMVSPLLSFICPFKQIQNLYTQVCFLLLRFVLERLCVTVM
Outline: as §1

ETV2 = target: T4, ETV2 (Homo sapiens, UniProt O00321 1-342); settings: protein: recombinant; tags: N-terminal GST; dsDNA, one strand shown
T4 sequence: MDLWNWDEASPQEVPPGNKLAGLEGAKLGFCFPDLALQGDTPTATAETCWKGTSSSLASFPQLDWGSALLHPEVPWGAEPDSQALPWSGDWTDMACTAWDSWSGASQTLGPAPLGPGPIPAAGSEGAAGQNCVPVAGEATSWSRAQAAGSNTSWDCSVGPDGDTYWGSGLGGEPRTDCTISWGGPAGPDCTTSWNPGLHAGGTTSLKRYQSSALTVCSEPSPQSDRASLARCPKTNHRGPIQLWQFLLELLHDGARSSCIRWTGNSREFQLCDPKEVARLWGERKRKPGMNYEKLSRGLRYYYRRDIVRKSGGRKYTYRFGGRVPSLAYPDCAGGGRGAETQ
Outline: as §1

ELF3 = target: T5, ELF3 (Homo sapiens, UniProt P78545 1-371); settings: protein: recombinant; tags: N-terminal GST; dsDNA, one strand shown
T5 sequence: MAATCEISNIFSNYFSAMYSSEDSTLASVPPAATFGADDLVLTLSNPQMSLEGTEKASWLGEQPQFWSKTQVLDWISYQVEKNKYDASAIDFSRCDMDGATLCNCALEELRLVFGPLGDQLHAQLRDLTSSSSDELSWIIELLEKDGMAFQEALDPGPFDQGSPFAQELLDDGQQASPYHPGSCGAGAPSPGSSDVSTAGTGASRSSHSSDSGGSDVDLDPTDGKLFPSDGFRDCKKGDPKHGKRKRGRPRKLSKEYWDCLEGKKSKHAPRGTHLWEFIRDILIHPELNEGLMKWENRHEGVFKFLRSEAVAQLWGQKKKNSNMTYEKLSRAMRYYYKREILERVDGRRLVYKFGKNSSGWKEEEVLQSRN
Outline: as §1

CRX = CRX (Homo sapiens, UniProt O43186 1-299); settings: protein: recombinant; tags: N-terminal GST; dsDNA, one strand shown
Outline: as §1

ETV1 = ETV1 (Homo sapiens, UniProt P50549 1-477); settings: protein: recombinant; tags: N-terminal GST; dsDNA, one strand shown
Outline: as §1

Chain of HSF1 (Q00613 whole entry): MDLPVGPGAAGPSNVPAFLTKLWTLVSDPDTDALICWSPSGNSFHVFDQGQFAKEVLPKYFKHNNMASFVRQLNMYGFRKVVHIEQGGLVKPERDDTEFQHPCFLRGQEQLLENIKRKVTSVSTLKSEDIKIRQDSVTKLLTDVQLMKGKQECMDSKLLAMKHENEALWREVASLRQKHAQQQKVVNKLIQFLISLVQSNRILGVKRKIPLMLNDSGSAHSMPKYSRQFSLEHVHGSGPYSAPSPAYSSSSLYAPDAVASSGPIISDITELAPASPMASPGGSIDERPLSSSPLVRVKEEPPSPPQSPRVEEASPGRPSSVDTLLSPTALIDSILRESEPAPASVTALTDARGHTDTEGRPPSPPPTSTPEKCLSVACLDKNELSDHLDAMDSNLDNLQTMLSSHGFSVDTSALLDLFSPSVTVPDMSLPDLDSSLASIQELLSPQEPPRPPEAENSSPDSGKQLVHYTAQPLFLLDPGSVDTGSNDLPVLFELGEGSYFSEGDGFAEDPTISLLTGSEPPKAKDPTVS
Chain of ETV1 (P50549 whole entry): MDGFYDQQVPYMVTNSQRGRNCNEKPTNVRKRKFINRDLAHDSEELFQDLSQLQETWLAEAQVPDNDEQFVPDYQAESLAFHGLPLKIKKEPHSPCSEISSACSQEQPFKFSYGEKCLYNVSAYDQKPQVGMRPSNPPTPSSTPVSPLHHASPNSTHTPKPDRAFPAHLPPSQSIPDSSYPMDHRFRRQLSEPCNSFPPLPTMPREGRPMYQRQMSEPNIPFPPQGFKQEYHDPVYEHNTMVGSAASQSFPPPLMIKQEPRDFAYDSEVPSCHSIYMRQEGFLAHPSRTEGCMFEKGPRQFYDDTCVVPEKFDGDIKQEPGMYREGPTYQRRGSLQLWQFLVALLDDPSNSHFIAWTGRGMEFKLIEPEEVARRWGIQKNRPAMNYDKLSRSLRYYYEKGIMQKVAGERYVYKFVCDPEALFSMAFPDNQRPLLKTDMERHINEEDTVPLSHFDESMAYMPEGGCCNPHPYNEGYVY
Chain of ELF4 (Q99607 whole entry): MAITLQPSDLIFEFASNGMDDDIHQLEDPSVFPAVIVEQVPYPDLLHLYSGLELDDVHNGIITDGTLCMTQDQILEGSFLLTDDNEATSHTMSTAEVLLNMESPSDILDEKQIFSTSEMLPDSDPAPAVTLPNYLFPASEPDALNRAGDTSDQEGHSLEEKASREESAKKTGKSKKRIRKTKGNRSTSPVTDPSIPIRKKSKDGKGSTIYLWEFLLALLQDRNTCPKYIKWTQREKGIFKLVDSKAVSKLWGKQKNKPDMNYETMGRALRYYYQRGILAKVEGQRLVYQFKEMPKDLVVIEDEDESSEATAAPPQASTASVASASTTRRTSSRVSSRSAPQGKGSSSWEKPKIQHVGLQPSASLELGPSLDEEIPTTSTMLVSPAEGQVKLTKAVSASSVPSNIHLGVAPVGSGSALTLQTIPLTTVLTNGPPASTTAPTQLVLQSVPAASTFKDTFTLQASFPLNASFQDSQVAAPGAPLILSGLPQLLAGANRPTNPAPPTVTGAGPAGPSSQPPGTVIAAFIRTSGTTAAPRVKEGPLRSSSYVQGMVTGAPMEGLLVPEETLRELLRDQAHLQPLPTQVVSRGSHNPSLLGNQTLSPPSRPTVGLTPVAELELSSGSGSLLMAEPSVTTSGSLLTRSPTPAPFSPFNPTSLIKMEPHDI
Chain of ETV5 (P41161 whole entry): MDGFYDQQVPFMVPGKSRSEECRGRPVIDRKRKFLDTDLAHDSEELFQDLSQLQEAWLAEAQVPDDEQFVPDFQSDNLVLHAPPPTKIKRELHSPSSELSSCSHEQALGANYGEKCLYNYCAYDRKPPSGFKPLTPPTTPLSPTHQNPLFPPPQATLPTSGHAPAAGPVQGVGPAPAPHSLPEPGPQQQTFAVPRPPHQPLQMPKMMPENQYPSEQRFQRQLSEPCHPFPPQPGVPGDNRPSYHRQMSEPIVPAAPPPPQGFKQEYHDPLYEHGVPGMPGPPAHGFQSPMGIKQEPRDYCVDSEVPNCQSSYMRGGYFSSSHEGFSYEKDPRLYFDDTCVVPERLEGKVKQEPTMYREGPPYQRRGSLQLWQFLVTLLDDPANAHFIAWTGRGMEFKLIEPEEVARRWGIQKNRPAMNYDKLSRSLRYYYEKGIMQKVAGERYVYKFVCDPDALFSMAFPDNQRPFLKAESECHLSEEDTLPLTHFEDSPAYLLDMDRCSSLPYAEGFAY
Chain of CRX (O43186 whole entry): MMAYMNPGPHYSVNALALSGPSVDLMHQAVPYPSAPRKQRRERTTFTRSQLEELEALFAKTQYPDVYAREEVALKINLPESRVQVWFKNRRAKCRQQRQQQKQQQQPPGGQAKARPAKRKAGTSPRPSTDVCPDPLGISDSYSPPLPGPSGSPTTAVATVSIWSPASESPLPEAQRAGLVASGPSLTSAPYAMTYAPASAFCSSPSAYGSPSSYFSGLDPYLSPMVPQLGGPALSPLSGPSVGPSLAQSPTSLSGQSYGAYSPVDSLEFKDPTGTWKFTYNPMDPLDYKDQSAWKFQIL

## TTTAAG
FEV
  binding signal: 1.31 fold enrichment (6-mer frequency, TF over GST control)
ETV5
  binding signal: 1.34 fold enrichment (6-mer frequency, TF over GST control)
HSF1
  binding signal: 1.87 fold enrichment (6-mer frequency, TF over GST control)
SPIC
  binding signal: 1.47 fold enrichment (6-mer frequency, TF over GST control)
ELF4
  binding signal: 1.29 fold enrichment (6-mer frequency, TF over GST control)
ELK4
  binding signal: 1.22 fold enrichment (6-mer frequency, TF over GST control)
ETV2
  binding signal: 1.38 fold enrichment (6-mer frequency, TF over GST control)
ELF3
  binding signal: 1.28 fold enrichment (6-mer frequency, TF over GST control)
CRX
  binding signal: 2.81 fold enrichment (6-mer frequency, TF over GST control)
ETV1
  binding signal: 1.28 fold enrichment (6-mer frequency, TF over GST control)
